In PubChem BioAssay (Tox21):
Inconclusive results are not listed. Active and inactive are the calls of the source. Unless noted, calls follow the shape of the dose curve; as a rule, active = well fitted curve in the direction sought with a large enough effect in the repeat runs; inconclusive = weak or mixed curves; inactive = no such curve, though single readings can be large; an effect the other way counts as inactive or inconclusive.

Assays:
[1] = qHTS RealTime-Glo MT Cell Viability Assay in HEK293 cells - 24 hour (AID 1224886); also: top concentration of the series differs between compounds; nearly all actives have a fitted effect of over 50% in size
How it was run: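 Nonlytic real-time viability readout: viable cells convert prosubstrate to NanoLuc substrate, giving luminescence proportional to live cell number. HEK293, 600 cells/well, compound added after 5 h, continuous culture at 37 C.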

[2] = qHTS RealTime-Glo MT Cell Viability Assay in HEK293 cells - 8 hour (AID 1224887); also: top concentration of the series differs between compounds; nearly all actives have a fitted effect of over 50% in size
How it was run: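 600 cells/well were plated with the nonlytic NanoLuc/prosubstrate reagent, pre-incubated 5 h, then given 23 nL of compound in DMSO. Incubation at 37 C for 40 h, with luminescence from viable-cell-reduced substrate read repeatedly from 0 h.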

[3] = A CellTox Green Cytotoxicity Assay to monitor cytotoxicity in HEK293 cells - 16 hour (AID 1224888); also: nearly all actives have a fitted effect of over 35% in size
How it was run: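 HEK293 cells, 600/well, were preincubated 5 hours and then exposed to compounds at 37 C for up to 40 hours. A cell-impermeant cyanine dye staining dead-cell DNA was read by fluorescence at 0, 8, 16, 24, 32 and 40 h time points.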

[4] = A CellTox Green Cytotoxicity Assay to monitor cytotoxicity in HepG2 cells - 8 hour (AID 1224890); also: nearly all actives have a fitted effect of over 45% in size; also: potency is read from the fitted curve at half-maximal effect
How it was run: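 HepG2 cells, 600/well, preincubated 5 h with CellTox Green dye, then exposed to Tox21 compounds in DMSO at 37 C for up to 40 h. Dead-cell DNA fluorescence read at the indicated time point.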

[5] = qHTS assay to identify small molecule antagonists of the estrogen receptor alpha (ER-alpha) signaling pathway using the BG1 cell line in the presence of 0.1 nM 17-beta-estradiol - cell viability counter screen (AID 1259241); also: nearly all actives have a fitted effect of over 40% in size
How it was run: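 In this screen, hormone-deprived VM7Luc4E2 cells were seeded at 4,000 per well, dosed with compound and 0.1 nM estradiol final, and incubated 22 hr at 37C and 5% CO2; fluorogenic live-cell protease signal reported viability.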

[6] = qHTS assay to identify small molecule antagonists of the androgen receptor (AR) signaling pathway using the MDA cell line in the presence of 0.5 nM R1881 - cell viability counter screen (AID 1259242); also: nearly all actives have a fitted effect of over 45% in size
How it was run: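 MDA-kb2 cells (MMTV-luciferase, AR/GR responsive) were treated with compounds plus 0.5 nM R1881 (final) for 16 hr at 37C, 0% CO2. Viability was then read in the same wells as live-cell protease fluorescence (CellTiter-Fluor, 30 min).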

[7] = qHTS assay to identify small molecule phospholipidosis (PLD) inducers (AID 1259344; active = well fitted curve in the direction sought with a large enough effect; an effect the other way counts as inactive or inconclusive)
How it was run: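 Phospholipidosis is scored by imaging LipidTOX-stained pits in HepG2 cells exposed to compound for 24 h at 37 C; pit counts and integrated intensities per well and per cell serve as outputs.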

[8] = qHTS assay to identify small molecule HDAC inhibitors - cell viability counter screen (AID 1259365); also: series mostly up to about 92 µM; nearly all actives have a fitted effect of over 50% in size
How it was run: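 Measured quantity is CellTiter-Glo luminescence from wild-type HCT-116 cells after compound incubation of 2hr at 37C, 5% CO2; reagent developed 30min at room temperature.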

[9] = qHTS assay to identify small molecule agonists of the sonic hedgehog signaling (Shh) pathway - cell viability counter screen (AID 1259366); also: nearly all actives have a fitted effect of over 50% in size
How it was run: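 In quantitative high-throughput format, 3T3 Gli1-Luc cells were exposed to compounds for 24hr and multiplexed for viability using CellTiter-Fluor, incubated 1hr at 37C before the fluorescence read.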

[10] = qHTS assay to identify small molecule antagonists of the sonic hedgehog signaling (Shh) pathway - cell viability counter screen (AID 1259367); also: nearly all actives have a fitted effect of over 55% in size
How it was run: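 Cells: 3T3 Gli1-Luc, 2,000/well, 4 hr pre-incubation. Compounds in DMSO, then conditioned medium. Incubation 24 hr, 37C, 5% CO2. CellTiter-Fluor at 23 hr, 1 hr, fluorescence.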

[11] = qHTS assay to identify small molecule antagonists of the sonic hedgehog signaling (Shh) pathway (AID 1259369; calls by dose curve; also: nearly all actives have a fitted effect of over 45% in size)
How it was run: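 NIH/3T3-derived Gli1-Luc reporter cells plated 4 h, dosed with compound, then stimulated with conditioned medium for 24 h at 37 C. Firefly luciferase luminescence read after 30 min with detection reagent at room temperature.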

[12] = target: Estrogen receptor beta (Homo sapiens) (UniProt Q92731); assay: qHTS assay to identify small molecule agonists of the estrogen receptor beta (ER-beta) signaling pathway (AID 1259377; active = well fitted activation curve with a large enough effect in the signal ratio in the repeat runs, not every such curve was filed as active; the % refers to the signal ratio)
Estrogen receptor beta (Homo sapiens), sequence (Q92731 whole entry, looked up): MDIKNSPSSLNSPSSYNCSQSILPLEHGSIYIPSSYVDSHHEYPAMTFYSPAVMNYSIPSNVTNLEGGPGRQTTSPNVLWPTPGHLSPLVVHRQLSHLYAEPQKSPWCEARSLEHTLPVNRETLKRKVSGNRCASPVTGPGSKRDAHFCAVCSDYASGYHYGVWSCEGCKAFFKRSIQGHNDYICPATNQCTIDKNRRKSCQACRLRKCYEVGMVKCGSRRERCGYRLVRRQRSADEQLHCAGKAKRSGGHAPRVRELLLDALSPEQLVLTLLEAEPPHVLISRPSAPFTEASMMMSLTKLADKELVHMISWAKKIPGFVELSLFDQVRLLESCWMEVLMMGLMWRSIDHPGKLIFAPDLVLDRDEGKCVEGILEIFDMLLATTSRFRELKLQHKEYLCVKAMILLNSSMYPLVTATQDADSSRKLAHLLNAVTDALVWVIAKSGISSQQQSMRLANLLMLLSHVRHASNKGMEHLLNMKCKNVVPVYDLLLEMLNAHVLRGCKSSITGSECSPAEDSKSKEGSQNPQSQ
How it was run: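 Reporter cells (HEK293T, ER-beta-UAS-bla) receive compounds or DMSO after a 6 hr pre-incubation. They then incubate 16 hr at 37C/5% CO2, and fluorescence from LiveBLAzer B/G substrate is measured after 2 hours at room temperature.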

[13] = target: Estrogen receptor beta (Homo sapiens) (UniProt Q92731); assay: qHTS assay to identify small molecule antagonists of the estrogen receptor beta (ER-beta) signaling pathway (AID 1259378; active = well fitted inhibition curve with a large enough effect in the signal ratio in the repeat runs, not every such curve was filed as active; the % refers to the signal ratio)
How it was run: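 Antagonist mode: compounds added to beta-lactamase reporter HEK293T ER-beta-UAS cells stimulated with E2 (1nM final), 16 hr at 37C. LiveBLAzer B/G FRET substrate, 2 hours room temperature, fluorescence read-out.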

[14] = qHTS assay to identify small molecule agonists of the androgen receptor (AR) signaling pathway in the presence of an antagonist - cell viability counter screen (AID 1259379);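 also: MDA-kb2 human breast cancer cells carrying an MMTV luciferase reporter; series mostly up to about 92 µM; nearly all actives have a fitted effect of over 25% in size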
How it was run: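 MDA-kb2 cells (MMTV-luciferase, AR/GR), 3,000/well, 5 h attachment, then 3.0 µM nilutamide (final) and compounds at 15 concentrations. Viability by CellTiter-Fluor fluorescence after 16 h at 37 °C, 0% CO2, in the reporter wells.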

[15] = target: Estrogen receptor (Homo sapiens) (UniProt P03372); assay: qHTS assay to identify small molecule antagonists of the estrogen receptor alpha (ER-alpha) signaling pathway using the BG1 cell line in the presence of 0.1 nM 17-beta-estradiol (AID 1259244); also: nearly all actives have a fitted effect of over 50% in size
Estrogen receptor (Homo sapiens), sequence (P03372 whole entry, looked up): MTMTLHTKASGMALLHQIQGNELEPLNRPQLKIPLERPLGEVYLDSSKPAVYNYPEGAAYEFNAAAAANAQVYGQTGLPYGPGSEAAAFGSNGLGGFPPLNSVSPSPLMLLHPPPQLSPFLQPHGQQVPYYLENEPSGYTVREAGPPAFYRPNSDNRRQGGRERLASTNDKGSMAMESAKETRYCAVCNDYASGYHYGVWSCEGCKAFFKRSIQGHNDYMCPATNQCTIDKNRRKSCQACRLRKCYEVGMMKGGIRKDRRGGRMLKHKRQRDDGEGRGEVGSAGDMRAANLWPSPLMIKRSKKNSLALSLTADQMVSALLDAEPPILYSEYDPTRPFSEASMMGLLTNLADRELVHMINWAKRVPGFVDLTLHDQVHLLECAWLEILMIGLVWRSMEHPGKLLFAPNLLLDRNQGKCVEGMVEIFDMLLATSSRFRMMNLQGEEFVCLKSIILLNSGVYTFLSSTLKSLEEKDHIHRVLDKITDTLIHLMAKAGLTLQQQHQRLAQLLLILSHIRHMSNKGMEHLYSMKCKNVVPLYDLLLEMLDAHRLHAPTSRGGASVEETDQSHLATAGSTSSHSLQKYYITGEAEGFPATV
How it was run: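 VM7Luc4E2 cells (endogenous full-length ER-alpha, 4×ERE-luciferase), kept 5 days in phenol red-free, charcoal-stripped FBS medium; 4,000 cells/well. Compounds added with 0.1 nM (final) 17beta-estradiol, 22 hr at 37C; luminescence read with ONE-Glo after 30 min.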

[16] = qHTS assay to identify small molecule HDAC inhibitors (AID 1259364); also: top concentration of the series differs between compounds; nearly all actives have a fitted effect of over 45% in size
How it was run: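 Wild-type HCT-116 cells, plated overnight at 37 C, exposed to compounds 2 hr at 37 C; luminogenic HDAC-Glo substrate then added 30 min at room temperature. Luminescence reports relative endogenous class I/II HDAC activity.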

[17] = qHTS assay to identify small molecule agonists of the sonic hedgehog signaling (Shh) pathway (AID 1259368; calls by dose curve;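 also: NIH/3T3-derived 3T3Gli1-Luc cells carrying a stable Gli1-driven firefly luciferase reporter; series mostly up to about 92 µM; nearly all actives have a fitted effect of over 15% in size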)
How it was run: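 NIH/3T3-derived 3T3Gli1-Luc cells with stably integrated Gli1-driven firefly luciferase, 2,000 cells/well, compounds added after 4 hr. Incubated 24 hr at 37C, 5% CO2; luminescence read after 30 min with luciferase reagent at room temperature.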

[18] = qHTS assay to identify small molecule agonists of the estrogen receptor beta (ER-beta) signaling pathway - cell viability counter screen (AID 1259380); also: nearly all actives have a fitted effect of over 30% in size
How it was run: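 ER-beta-UAS-bla HEK293T cells in medium with 2% charcoal-stripped FBS, pre-incubated 6 hr, then treated 16 hr at 37C. Cytotoxicity read in the same wells by CellTiter-Glo luminescence after 30 min at room temperature.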

[19] = qHTS RealTime-Glo MT Cell Viability Assay in HepG2 cells - 0 hour (AID 1224889); also: nearly all actives have a fitted effect of over 50% in size
How it was run: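 Luminescence read-out: viable HepG2 cells reduce a prosubstrate to a NanoLuc substrate, giving a signal proportional to live cell number. Reads taken at 0, 8, 16, 24, 32 and 40 h of compound exposure at 37 C.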

[20] = target: Androgen receptor (Homo sapiens) (UniProt P10275); assay: qHTS assay to identify small molecule antagonists of the androgen receptor (AR) signaling pathway using the MDA cell line in the presence of 0.5 nM R1881 (AID 1259243); also: nearly all actives have a fitted effect of over 50% in size
Androgen receptor (Homo sapiens), sequence (P10275 whole entry, looked up): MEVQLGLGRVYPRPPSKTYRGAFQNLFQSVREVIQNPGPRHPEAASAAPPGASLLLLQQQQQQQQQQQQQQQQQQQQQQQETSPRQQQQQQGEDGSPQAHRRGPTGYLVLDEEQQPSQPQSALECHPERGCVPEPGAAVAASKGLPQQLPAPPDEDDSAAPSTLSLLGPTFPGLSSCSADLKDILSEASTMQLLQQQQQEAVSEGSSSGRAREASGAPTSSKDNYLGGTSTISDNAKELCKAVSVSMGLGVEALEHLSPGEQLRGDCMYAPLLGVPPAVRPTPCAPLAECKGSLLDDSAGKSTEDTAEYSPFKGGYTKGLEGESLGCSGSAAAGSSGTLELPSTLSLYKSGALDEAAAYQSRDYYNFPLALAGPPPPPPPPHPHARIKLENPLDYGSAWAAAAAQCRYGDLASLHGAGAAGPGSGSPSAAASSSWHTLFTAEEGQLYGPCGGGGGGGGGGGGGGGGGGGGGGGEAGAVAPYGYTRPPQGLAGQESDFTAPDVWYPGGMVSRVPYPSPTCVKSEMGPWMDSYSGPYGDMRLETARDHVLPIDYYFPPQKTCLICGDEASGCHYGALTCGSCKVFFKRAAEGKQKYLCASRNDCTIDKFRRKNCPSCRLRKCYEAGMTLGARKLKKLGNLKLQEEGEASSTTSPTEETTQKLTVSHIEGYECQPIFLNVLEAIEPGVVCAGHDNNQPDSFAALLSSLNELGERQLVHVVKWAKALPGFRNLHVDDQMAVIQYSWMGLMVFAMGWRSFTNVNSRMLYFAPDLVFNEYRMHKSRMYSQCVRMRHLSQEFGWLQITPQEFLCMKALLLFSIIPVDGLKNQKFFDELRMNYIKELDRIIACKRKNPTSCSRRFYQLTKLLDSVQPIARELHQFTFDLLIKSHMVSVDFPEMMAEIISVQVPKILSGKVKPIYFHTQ
How it was run: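 MDA-kb2 cells (MMTV-luciferase, responsive to AR and GR) at 3,000/well, rested 5 h at 37C, 0% CO2, then given compounds plus 0.5 nM R1881 (final) for 16 hr. Luciferase read with ONE-Glo after 30 min at room temperature.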

Measured: Potency

CC(N)CCCC(C)(C)O (stereo not drawn)
not listed: [15] | [16] | [17] | [18] | [19] | [20]
inactive: all other assays above

N#Cc1ccccc1O
not listed: [7] | [9] | [12] | [13] | [19] | [20]
inactive: all other assays above

C[C@@H](O)C(=O)O
not listed: [3] | [7] | [9] | [12] | [13] | [20]
inactive: all other assays above

CCCCCC/C=C/C(=O)OC
active: [4] 49 µM
not listed: [3] | [7] | [15] | [16] | [20]
inactive: all other assays above

CC(C)NC(=O)c1ccc(C=O)cc1
not listed: [3] | [4] | [6] | [7]
inactive: all other assays above

CCC(=O)c1c(O)cc(O)cc1O
not listed: [3] | [5] | [8] | [12] | [16] | [18]
inactive: all other assays above

O=C(Cl)c1ccccc1[N+](=O)[O-]
not listed: [2] | [6] | [7] | [15]
inactive: all other assays above

C=CCCCCCCCC
inactive: [1] | [2] | [19] | [4] | [5] | [10] | [17] | [11] | [14] | [18]
